Reference: the supplement of paper PMC4466140

B1: unnamed (peptide)
chain: SRYRRPLTLLLLKPF
B2: unnamed (peptide)
chain: NPLPKEPRLPKRKVA
B3: unnamed (peptide)
chain: PPLPRAPPVPPATFE

These binders were tested against AgAbp1 (assay: SPOT peptide array binding signal intensity (averaged, normalized) (arbitrary units (background-subtracted, floor 0; scale differs between SH3 domains)); higher = stronger binding of the SH3 domain to the peptide).
Outline: (§1)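 Peptides were synthetic 15-mers on cellulose membranes, with every cysteine replaced by serine. They were incubated overnight at 4°C with GST-SH3 domains from four yeast species at 10 μg/ml in TBS-based blocking buffer. Binding signal, the replicate-averaged normalized and background-subtracted spot intensity, is in arbitrary units that differ between domains.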

Binder | SPOT peptide array binding signal intensity
B1 | 16
B2 | 16
B3 | 16

These binders were tested against AgBbc1 in the same assay as above.
Outline: as §1

Binder | SPOT peptide array binding signal intensity
B1 | 6
B2 | 254
B3 | 0.5

Each binder was assayed against AgBem1-D1 in the same assay as above.
Outline: as §1

Binder | SPOT peptide array binding signal intensity
B1 | 0.5
B2 | 66.5
B3 | 40.5

These binders were tested against AgBzz1-D1 in the same assay as above.
Outline: as §1

Binder | SPOT peptide array binding signal intensity
B1 | 23
B2 | 48
B3 | 18

Each binder was assayed against AgBzz1-D2 in the same assay as above.
Outline: as §1

Binder | SPOT peptide array binding signal intensity
B1 | 17
B2 | 78.5
B3 | ≤ 0

What follows are binders tested against AgCyk3 in the same assay as above.
Outline: as §1

Binder | SPOT peptide array binding signal intensity
B1 | 1
B2 | 1
B3 | 0.5

These binders were tested against AgFus1 in the same assay as above.
Outline: as §1

Binder | SPOT peptide array binding signal intensity
B1 | 965
B2 | 20
B3 | ≤ 0

Each binder was assayed against AgHof1 in the same assay as above.
Outline: as §1

Binder | SPOT peptide array binding signal intensity
B1 | 13.8
B2 | 28
B3 | 43.2

The binders below were run against AgHse1 in the same assay as above.
Outline: as §1

Binder | SPOT peptide array binding signal intensity
B1 | 1270
B2 | 134
B3 | 15

The binders below were run against AgLsb1 in the same assay as above.
Outline: as §1

Binder | SPOT peptide array binding signal intensity
B1 | ≤ 0
B2 | 3.25
B3 | 17.2

What follows are binders tested against AgLsb4 in the same assay as above.
Outline: as §1

Binder | SPOT peptide array binding signal intensity
B1 | 270
B2 | 2040
B3 | ≤ 0

Each binder was assayed against AgMyo5 in the same assay as above.
Outline: as §1

Binder | SPOT peptide array binding signal intensity
B1 | 0.5
B2 | ≤ 0
B3 | 434

These binders were tested against AgNbp2 in the same assay as above.
Outline: as §1

Binder | SPOT peptide array binding signal intensity
B1 | 97.5
B2 | 25
B3 | 107

The binders below were run against AgRvs167 in the same assay as above.
Outline: as §1

Binder | SPOT peptide array binding signal intensity
B1 | 5.17
B2 | 23
B3 | ≤ 0

These binders were tested against AgSho1 in the same assay as above.
Outline: as §1

Binder | SPOT peptide array binding signal intensity
B1 | 334
B2 | 37
B3 | 6

What follows are binders tested against AgSla1-D1-D2 in the same assay as above.
Outline: as §1

Binder | SPOT peptide array binding signal intensity
B1 | 40
B2 | 28
B3 | 5

The binders below were run against AgSla1-D3 in the same assay as above.
Outline: as §1

Binder | SPOT peptide array binding signal intensity
B1 | 4
B2 | 9
B3 | ≤ 0

The binders below were run against CaAbp1-D1 in the same assay as above.
Outline: as §1

Binder | SPOT peptide array binding signal intensity
B1 | 155
B2 | 655
B3 | 21.5

These binders were tested against CaAbp1-D2 in the same assay as above.
Outline: as §1

Binder | SPOT peptide array binding signal intensity
B1 | 128
B2 | 376
B3 | 20

Each binder was assayed against CaBbc1 in the same assay as above.
Outline: as §1

Binder | SPOT peptide array binding signal intensity
B1 | 38
B2 | 1010
B3 | 79.2

What follows are binders tested against CaBem1-D1 in the same assay as above.
Outline: as §1

Binder | SPOT peptide array binding signal intensity
B1 | 8.5
B2 | 30
B3 | 23

These binders were tested against CaBzz1-D1 in the same assay as above.
Outline: as §1

Binder | SPOT peptide array binding signal intensity
B1 | 26.5
B2 | 122
B3 | 243

These binders were tested against CaBzz1-D2 in the same assay as above.
Outline: as §1

Binder | SPOT peptide array binding signal intensity
B1 | 14.2
B2 | 95.5
B3 | 39.5

What follows are binders tested against CaCyk3 in the same assay as above.
Outline: as §1

Binder | SPOT peptide array binding signal intensity
B1 | 9
B2 | 6.5
B3 | 1.5

These binders were tested against CaFus1 in the same assay as above.
Outline: as §1

Binder | SPOT peptide array binding signal intensity
B1 | 1410
B2 | 190
B3 | 47

These binders were tested against CaHof1 in the same assay as above.
Outline: as §1

Binder | SPOT peptide array binding signal intensity
B1 | 0.5
B2 | 2
B3 | 1.5

Each binder was assayed against CaHse1 in the same assay as above.
Outline: as §1

Binder | SPOT peptide array binding signal intensity
B1 | 80.8
B2 | 10.8
B3 | ≤ 0

The binders below were run against CaLsb1 in the same assay as above.
Outline: as §1

Binder | SPOT peptide array binding signal intensity
B1 | 2.5
B2 | 4
B3 | ≤ 0

These binders were tested against CaLsb4 in the same assay as above.
Outline: as §1

Binder | SPOT peptide array binding signal intensity
B1 | 37
B2 | 3890
B3 | ≤ 0

Each binder was assayed against CaMyo5 in the same assay as above.
Outline: as §1

Binder | SPOT peptide array binding signal intensity
B1 | ≤ 0
B2 | 4
B3 | 104

Each binder was assayed against CaNbp2 in the same assay as above.
Outline: as §1

Binder | SPOT peptide array binding signal intensity
B1 | 870
B2 | 112
B3 | 1100

Each binder was assayed against CaRvs167 in the same assay as above.
Outline: as §1

Binder | SPOT peptide array binding signal intensity
B1 | 66.8
B2 | 303
B3 | ≤ 0

Each binder was assayed against CaRvs167-3 in the same assay as above.
Outline: as §1

Binder | SPOT peptide array binding signal intensity
B1 | 141
B2 | 4.5
B3 | ≤ 0

These binders were tested against CaSho1 in the same assay as above.
Outline: as §1

Binder | SPOT peptide array binding signal intensity
B1 | 493
B2 | 60
B3 | 14

What follows are binders tested against CaSla1-D1-D2 in the same assay as above.
Outline: as §1

Binder | SPOT peptide array binding signal intensity
B1 | ≤ 0
B2 | 1220
B3 | 2

The binders below were run against CaSla1-D3 in the same assay as above.
Outline: as §1

Binder | SPOT peptide array binding signal intensity
B1 | 39.2
B2 | 6
B3 | 1

The binders below were run against ScAbp1 in the same assay as above.
Outline: as §1

Binder | SPOT peptide array binding signal intensity
B1 | 83
B2 | 147
B3 | 4.5

The binders below were run against ScBbc1 in the same assay as above.
Outline: as §1

Binder | SPOT peptide array binding signal intensity
B1 | 2.5
B2 | 168
B3 | ≤ 0

The binders below were run against ScBem1-D1 in the same assay as above.
Outline: as §1

Binder | SPOT peptide array binding signal intensity
B1 | 10
B2 | 12.5
B3 | ≤ 0

Each binder was assayed against ScBzz1-D1 in the same assay as above.
Outline: as §1

Binder | SPOT peptide array binding signal intensity
B1 | 13
B2 | 81
B3 | 4.5

The binders below were run against ScBzz1-D2 in the same assay as above.
Outline: as §1

Binder | SPOT peptide array binding signal intensity
B1 | 74.5
B2 | 56.5
B3 | ≤ 0

Each binder was assayed against ScCyk3 in the same assay as above.
Outline: as §1

Binder | SPOT peptide array binding signal intensity
B1 | 28
B2 | 3
B3 | ≤ 0

The binders below were run against ScFus1 in the same assay as above.
Outline: as §1

Binder | SPOT peptide array binding signal intensity
B1 | 546
B2 | 42
B3 | 11

The binders below were run against ScHof1 in the same assay as above.
Outline: as §1

Binder | SPOT peptide array binding signal intensity
B1 | 1
B2 | 1.25
B3 | 241

These binders were tested against ScHse1 in the same assay as above.
Outline: as §1

Binder | SPOT peptide array binding signal intensity
B1 | 2310
B2 | 337
B3 | ≤ 0

What follows are binders tested against ScLsb1 in the same assay as above.
Outline: as §1

Binder | SPOT peptide array binding signal intensity
B1 | 12.5
B2 | 29.5
B3 | 1

These binders were tested against ScLsb2 in the same assay as above.
Outline: as §1

Binder | SPOT peptide array binding signal intensity
B1 | 2
B2 | ≤ 0
B3 | 11

Each binder was assayed against ScLsb3 in the same assay as above.
Outline: as §1

Binder | SPOT peptide array binding signal intensity
B1 | 107
B2 | 3820
B3 | 84

Each binder was assayed against ScLsb4 in the same assay as above.
Outline: as §1

Binder | SPOT peptide array binding signal intensity
B1 | 31.5
B2 | 1350
B3 | ≤ 0

Each binder was assayed against ScMyo3 in the same assay as above.
Outline: as §1

Binder | SPOT peptide array binding signal intensity
B1 | 0.5
B2 | ≤ 0
B3 | 1100

Each binder was assayed against ScMyo5 in the same assay as above.
Outline: as §1

Binder | SPOT peptide array binding signal intensity
B1 | 0.5
B2 | ≤ 0
B3 | 463

These binders were tested against ScNbp2 in the same assay as above.
Outline: as §1

Binder | SPOT peptide array binding signal intensity
B1 | 234
B2 | 41
B3 | 200

Each binder was assayed against ScPex13 in the same assay as above.
Outline: as §1

Binder | SPOT peptide array binding signal intensity
B1 | 1
B2 | 58.2
B3 | 95

The binders below were run against ScRvs167 in the same assay as above.
Outline: as §1

Binder | SPOT peptide array binding signal intensity
B1 | 11
B2 | 1460
B3 | 33.5

Each binder was assayed against ScSho1 in the same assay as above.
Outline: as §1

Binder | SPOT peptide array binding signal intensity
B1 | 648
B2 | 286
B3 | 81

Each binder was assayed against ScSla1-D1-D2 in the same assay as above.
Outline: as §1

Binder | SPOT peptide array binding signal intensity
B1 | 1
B2 | 546
B3 | ≤ 0

Each binder was assayed against ScSla1-D3 in the same assay as above.
Outline: as §1

Binder | SPOT peptide array binding signal intensity
B1 | 8
B2 | 4.5
B3 | ≤ 0

Each binder was assayed against SpAbp1-D1 in the same assay as above.
Outline: as §1

Binder | SPOT peptide array binding signal intensity
B1 | 199
B2 | 86
B3 | 7

These binders were tested against SpBbc1 in the same assay as above.
Outline: as §1

Binder | SPOT peptide array binding signal intensity
B1 | 6.25
B2 | 4.25
B3 | 1

These binders were tested against SpBzz1-D1 in the same assay as above.
Outline: as §1

Binder | SPOT peptide array binding signal intensity
B1 | 18
B2 | 356
B3 | 566

Each binder was assayed against SpBzz1-D2 in the same assay as above.
Outline: as §1

Binder | SPOT peptide array binding signal intensity
B2 | 2.5
B3 | 23.2

What follows are binders tested against SpCyk3 in the same assay as above.
Outline: as §1

Binder | SPOT peptide array binding signal intensity
B2 | ≤ 0
B3 | ≤ 0

The binders below were run against SpHof1 in the same assay as above.
Outline: as §1

Binder | SPOT peptide array binding signal intensity
B2 | 120
B3 | 1

The binders below were run against SpHof1-2 in the same assay as above.
Outline: as §1

Binder | SPOT peptide array binding signal intensity
B2 | 262
B3 | 707

The binders below were run against SpHof1-3 in the same assay as above.
Outline: as §1

Binder | SPOT peptide array binding signal intensity
B2 | 464
B3 | 125

What follows are binders tested against SpHse1 in the same assay as above.
Outline: as §1

Binder | SPOT peptide array binding signal intensity
B2 | 198
B3 | 30.8

These binders were tested against SpLsb1 in the same assay as above.
Outline: as §1

Binder | SPOT peptide array binding signal intensity
B2 | 16
B3 | 1.75

The binders below were run against SpLsb4 in the same assay as above.
Outline: as §1

Binder | SPOT peptide array binding signal intensity
B2 | 7280
B3 | ≤ 0

Each binder was assayed against SpMyo1 in the same assay as above.
Outline: as §1

Binder | SPOT peptide array binding signal intensity
B2 | ≤ 0
B3 | 422

The binders below were run against SpNbp2 in the same assay as above.
Outline: as §1

Binder | SPOT peptide array binding signal intensity
B2 | 27
B3 | 17

The binders below were run against SpPex13 in the same assay as above.
Outline: as §1

Binder | SPOT peptide array binding signal intensity
B2 | 15
B3 | ≤ 0

These binders were tested against SpRvs167 in the same assay as above.
Outline: as §1

Binder | SPOT peptide array binding signal intensity
B2 | 1700
B3 | 88

These binders were tested against SpSla1-D1-D2 in the same assay as above.
Outline: as §1

Binder | SPOT peptide array binding signal intensity
B2 | ≤ 0
B3 | 3

What follows are binders tested against SpSla1-D3 in the same assay as above.
Outline: as §1

Binder | SPOT peptide array binding signal intensity
B2 | 15
B3 | ≤ 0
